Assay results published in PubChem BioAssay (NCATS).
Results filed as inconclusive are left out. The source made the active and inactive calls. The call rests on the fitted dose curve; in most records, active means well fitted cell-killing curve with a large enough effect; inconclusive means small, poorly fitted or top-dose-only effect; inactive means flat fitted curve, though single readings scatter.

test: qHTS of pediatric cancer cell lines to identify multiple opportunities for drug repurposing: Confirmatory screen for SK-N-SH cells (AID 1347129); details: SK-N-SH neuroblastoma cell viability; series mostly up to 46.1 µM;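 further: cells exposed to compound for 48 h before viability read; nearly all actives have a fitted effect of over 60% in size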
In short: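 Viability after 48 h compound treatment at 37C, 500-1,000 cells/well, read as ATP luminescence with CellTiter-Glo. Primary screens used 11-point (MIPE, 0.78 nM-46 µM) or 8-point (NPC, 0.59 nM-46 µM) final concentrations; follow-up screens used 11-point dilutions.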
Potency means the concentration at half of the fitted maximal effect.

SMILES	Potency
Cc1nc2ccc(CN(C)c3ccc(C(=O)N[C@@H](CCC(=O)O)C(=O)O)s3)cc2c(=O)[nH]1	inactive
Cc1ccc(C(=O)Nc2ccc(CN3CCN(C)CC3)c(C(F)(F)F)c2)cc1C#Cc1cnc2cccnn12	1.48 µM (active)
Cc1cc(C(=O)N2CCN(c3cccc(Cl)c3)CC2)n(-c2ccccc2)n1	inactive
Nc1cc(C(F)(F)F)c(-c2cc(N3CCOCC3)nc(N3CCOCC3)n2)cn1	4.69 µM (active)
CC(C)CC(=O)Nc1n[nH]c2c1CN(C(=O)C1CCN(C)CC1)C2(C)C	4.18 µM (active)
Nc1ccn([C@@H]2O[C@H](CO)[C@H](O)C2(F)F)c(=O)n1	inactive
Cc1nc(N)ncc1-c1nc(N2CCOCC2)c2sc(C(C)(C)O)cc2n1	1.48 µM (active)
Cc1cc(Nc2cc(N3CCN(C)CC3)nc(Sc3ccc(NC(=O)C4CC4)cc3)n2)n[nH]1	11.8 µM (active)
